Most compounds without a hit are left out; they make up all but 3.6% or so of the library.
Rango-impB inh: inhibitors of Rango-importin beta complex formation; AID 540263; 0.031% of 340,000 active; Rango CFP/YFP FRET sensor + importin beta, 45 min; Potency, µM (titrated, usually from 92.2 µM), for inactives: at the highest dose inhibition of complex formation; calls by dose curve;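 further: potency means the concentration at half of the fitted maximal effect; 0% = DMSO wells and 100% = buffer wells lacking importin beta; nearly all actives have a fitted effect of over 15% in size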
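Inhibition scored from the CFP 486 nm/YFP 530 nm FRET ratio 45 min after adding 0.125 microM importin beta to 50 nM Rango biosensor preincubated 5 min with compound (room temperature, PBS with DTT, Tween-20, BSA). No-importin wells as positive control.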
GCN5L2 inh: inhibitors of human GCN5L2 histone acetyltransferase. GCN5L2 HAT assay, ThioGlo1 CoA-SH fluorescence. Potency, µM (series often up to 58.9 µM), for the others: at the highest dose activity change, negative = inhibition, hits mostly inhibitors. 0.21% of 390,000 active; further: potency means the concentration at half of the fitted maximal effect; on the % scale 0 is the no-effect control and ±100 the full control effect
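Compounds, pin-transferred from DMSO stocks, meet 20nM GCN5L2 for 15 min before the reaction begins with H3(1-25) peptide (75uM) and acetyl-CoA (70uM). Thiol-reactive ThioGlo1 reports CoA release over 20 min at room temperature.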
VDR inhibitor: vitamin D3 receptor (human) inhibition | P11473 | VDR-SRC2-3 peptide fluorescence polarization, 2 h | Potency, µM, without a hit: max response, negative = inhibition, most hits filed as inhibitors | 0.93% of 400,000 active | AID 504847; further: potency means the concentration at half of the fitted maximal effect; on the % scale 0 is the no-effect control and ±100 the full control effect
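After 23 nl compound addition and a short centrifugation, plates sat for 2 hours at ambient temperature; polarization of fluorescence then indicated loss of VDR binding to peptide SRC2-3.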
PI5P4Ka inh: PI5P4K alpha (human) kinase inhibition; P48426; PI5P4Kalpha enzyme, ADP-Glo luminescence, 60 min; active compounds read low; max response, %; 1.2% of 330,000 active; active means max response of -50% or lower; inconclusive means between -30% and -50%; inactive means -30% or higher; further: value at the top dose of about 77 µM; on the % scale 0 is the no-effect control and ±100 the full control effect
Target sequence (P48426 whole entry, looked up): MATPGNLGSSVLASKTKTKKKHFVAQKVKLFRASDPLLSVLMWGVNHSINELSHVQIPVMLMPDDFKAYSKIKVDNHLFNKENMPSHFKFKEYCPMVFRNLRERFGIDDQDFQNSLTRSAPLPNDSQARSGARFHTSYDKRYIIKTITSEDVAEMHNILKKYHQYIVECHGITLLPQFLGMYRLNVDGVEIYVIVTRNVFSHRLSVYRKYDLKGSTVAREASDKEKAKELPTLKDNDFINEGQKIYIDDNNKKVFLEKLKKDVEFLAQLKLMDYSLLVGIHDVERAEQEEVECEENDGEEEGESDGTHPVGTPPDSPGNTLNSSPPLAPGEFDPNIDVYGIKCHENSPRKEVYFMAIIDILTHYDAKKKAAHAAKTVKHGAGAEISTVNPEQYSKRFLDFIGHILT
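PI5P4Kalpha ADP-Glo assay; 5 microM ATP final; 60 min RT reaction; HEPES pH 7.4/EGTA/CHAPS, 5% DMSO; controls lacking substrate or enzyme; luminescent end-point.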
Rango release inh: inhibition of RanGTP-driven Rango-importin beta dissociation; O95149+P62826; Biochemical FRET Rango-importin beta, RanGTP-induced dissociation; Potency, µM (titrated, usually from 46.1 µM), for the others: top-dose activity change, negative = inhibition; 0.071% of 340,000 active; calls by dose curve; further: potency means the concentration at half of the fitted maximal effect; % of control where 0% means no effect; nearly all actives have a fitted effect of over 45% in size
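Quantitative HTS using a FRET biosensor: 0.1 uM Rango, 0.25 uM importin beta, 0.6 uM Ran, 2 mM GTP, 0.2 uM RCC1 final, PBS with DTT, Tween-20 and BSA. Post-read taken 45 min after Ran addition.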
PLK1 PBD inh: PLK1 (human) polo-box domain binding inhibition. P53350. Plk1 PBD binding of FITC phosphopeptide, fluorescence polarization. Potency, µM, inactives show max response, negative = inhibition, hits mostly inhibitors. 2.8% of 360,000 active. AID 720504; further: potency means the concentration at half of the fitted maximal effect; series mostly up to about 57 µM; on the % scale 0 is the no-effect control and ±100 the full control effect; nearly all actives have a fitted effect of over 65% in size
An asterisk follows results filed as active; ! = not active in a repeat. Unless noted, the call rests on the fitted dose curve; in most records, active means well fitted curve in the direction sought with a large enough effect; inconclusive means small, poorly fitted or top-dose-only effect, or another doubt; inactive means no such curve, though single readings can be large; an effect the other way counts as inactive or inconclusive.

Results for CCOC(=O)c1sc2cccc(F)c2c1S(=O)(=O)N1CCN(c2cccc(Cl)c2)CC1 ?
GCN5L2 inh: -14.2%; VDR inhibitor: -1.0%

What do the screens show for `Cc1ccc2oc(=O)n(CCNC(=O)Nc3ccc(C)c(F)c3)c2c1`?
GCN5L2 inh: -8.5%; VDR inhibitor: -0.2%

What do the screens show for `CCOC(=O)c1sc(NC(=O)c2cc(CC)on2)c(C(=O)OCC)c1C`?
GCN5L2 inh: -2.4%; VDR inhibitor: -10.8%

Results for NC(=S)NCCC[C@H](N)C(=O)O ?
GCN5L2 inh: inconclusive; VDR inhibitor: 50.1µM*

What do the screens show for `O=C(Nc1ccc(O)cc1)c1ccc2c(c1)C(=O)N(Cc1ccccc1)C2=O`?
Rango-impB inh: 0.4%; GCN5L2 inh: -8.7%; VDR inhibitor: -11.8%; PI5P4Ka inh: -12.4; Rango release inh: 3.0%; PLK1 PBD inh: -4.2%

How did CCOC(=O)c1cc(-c2nnc(SCC(=O)Nc3ccc(F)cc3)o2)c(C)nc1C do in these assays?
Rango-impB inh: inconclusive; GCN5L2 inh: -7.6%; VDR inhibitor: inconclusive; PI5P4Ka inh: 2.0; Rango release inh: -5.9%; PLK1 PBD inh: 21.2µM*

How did COC(=O)C1CCN(C(c2cc(OC)c(OC)c(OC)c2)c2sc3nc(C)nn3c2O)CC1 (stereo unspecified) do in these assays?
Rango-impB inh: -0.5%; GCN5L2 inh: -6.4%; VDR inhibitor: -6.7%; PI5P4Ka inh: 5.0; Rango release inh: -6.8%; PLK1 PBD inh: 2.3%

Results for CCCS(=O)(=O)Nc1ccc(N2CCCCC2)c(S(=O)(=O)Nc2ccccc2OC)c1 ?
Rango-impB inh: -8.0%; GCN5L2 inh: -13.0%; VDR inhibitor: -20.9%; PI5P4Ka inh: -5.7; Rango release inh: -26.8%; PLK1 PBD inh: 23.8µM*

How did CC(NC(=O)Cc1ccccc1F)c1ccc(F)cc1 (stereo unspecified) do in these assays?
Rango-impB inh: 1.1%; GCN5L2 inh: 0.8%; VDR inhibitor: 0.7%; PI5P4Ka inh: -1.8; Rango release inh: -8.7%; PLK1 PBD inh: 23.8µM*

Results for Cc1cc2ccccc2nc1SCC(=O)NC1CCCCC1 ?
Rango-impB inh: -3.3%; GCN5L2 inh: 0.6%; VDR inhibitor: -3.0%; PI5P4Ka inh: -8.2; Rango release inh: 0.7%; PLK1 PBD inh: 2.5%

What do the screens show for `COC(=O)COc1cccc(NC(=O)c2ccc(Cl)cc2)c1`?
Rango-impB inh: 2.0%; GCN5L2 inh: 18.5%; VDR inhibitor: inconclusive; PI5P4Ka inh: 0.5; Rango release inh: 6.3%; PLK1 PBD inh: 29.9µM*

How did O=c1oc2c(CN3CCCC3)c(O)ccc2cc1-c1ccccc1 do in these assays?
GCN5L2 inh: 17.8µM*; VDR inhibitor: 5.4%

What do the screens show for `CCCCn1cnc2c1c(=O)[nH]c(=O)n2CCCC`?
Rango-impB inh: 2.1%; GCN5L2 inh: -11.2%; VDR inhibitor: -7.5%; PI5P4Ka inh: 5.6; Rango release inh: 0.0%; PLK1 PBD inh: 11.9µM*

How did CC(C)C(=O)N(c1ccc2oc(=O)sc2c1)S(=O)(=O)c1cccs1 do in these assays?
Rango-impB inh: -2.1%; GCN5L2 inh: inconclusive; VDR inhibitor: 44.7µM*; PI5P4Ka inh: -21.2; Rango release inh: 0.0%; PLK1 PBD inh: -29.7%

Results for CCCCCCCCN1C(=O)[C@H](CC(=O)NCc2ccc(C)o2)C[C@@]2(C(=O)OCC)CCC=C12 ?
PI5P4Ka inh: -60.7*; PLK1 PBD inh: -17.0%

What do the screens show for `CCN(CC)C(=O)c1sc(NC(=O)C(C)Sc2nc(-c3ccccc3)cc(C(F)(F)F)n2)c(C(=O)OC)c1C` (stereo unspecified)?
GCN5L2 inh: -12.8%; VDR inhibitor: 35.5µM*

What do the screens show for `Cc1cc(SCC(=O)NN)c2cc(Br)ccc2n1`?
Rango-impB inh: 1.4%; GCN5L2 inh: -10.6%; VDR inhibitor: 28.2µM*; PI5P4Ka inh: -28.6; Rango release inh: -6.9%; PLK1 PBD inh: inconclusive

How did CCCSc1ncc(Cl)c(C(=O)Nc2c(C(=O)c3ccc(C)cc3)oc3ccccc23)n1 do in these assays?
GCN5L2 inh: -2.2%; VDR inhibitor: 8.2%

How did CC1=C(C(=O)OCc2ccccc2)C(c2ccccc2)NC(=O)N1CCCC(=O)O (stereo unspecified) do in these assays?
Rango-impB inh: -0.3%; GCN5L2 inh: -2.3%; VDR inhibitor: -1.6%; PI5P4Ka inh: -76.6*; Rango release inh: -14.5%; PLK1 PBD inh: -1.5%

How did OCc1cn(Cc2ccc(O)c3ncccc23)cn1 do in these assays?
GCN5L2 inh: -3.4%

Results for CCOC(=O)CC1=NN(c2ccccc2)C(=O)/C1=C\c1ccc(OC)cc1OC ?
Rango-impB inh: 4.4%; GCN5L2 inh: -5.8%; VDR inhibitor: 50.1µM*; PI5P4Ka inh: -4.3; Rango release inh: -11.3%; PLK1 PBD inh: 2.67µM*

Results for CC(C(=O)Nc1ccc(C(=O)O)c(O)c1)N1C(=O)/C(=C\c2ccco2)SC1=S (stereo unspecified) ?
Rango-impB inh: -0.8%; GCN5L2 inh: inconclusive; VDR inhibitor: -9.8%; PI5P4Ka inh: inconclusive; Rango release inh: -17.8%; PLK1 PBD inh: 9.47µM*

How did COc1ccc(NC(=O)N2CCc3c(sc4c3CCCC4)C2c2ccc(F)cc2)cc1 (stereo unspecified) do in these assays?
GCN5L2 inh: -11.8%; VDR inhibitor: 14.7%

How did CCC(=O)c1ccc(OCC(=O)O)cc1 do in these assays?
Rango-impB inh: 1.9%; GCN5L2 inh: -4.4%; VDR inhibitor: 4.0%; PI5P4Ka inh: 3.6; Rango release inh: 2.9%; PLK1 PBD inh: -0.1%

How did CCc1c(C)nc(SCc2nc(-c3ccccc3C)no2)[nH]c1=O do in these assays?
GCN5L2 inh: -10.4%; VDR inhibitor: -3.0%

How did O=C(CN1C(=O)CSC1=O)Nc1ccc2c(c1)OCCO2 do in these assays?
Rango-impB inh: -3.9%; GCN5L2 inh: -6.5%; VDR inhibitor: -2.5%; PI5P4Ka inh: -55.4*; Rango release inh: -1.1%; PLK1 PBD inh: -13.5%

What do the screens show for `COc1ccc(N(C(=O)c2ccc(OC)c(OC)c2)S(=O)(=O)c2ccc(Cl)cc2)cc1`?
GCN5L2 inh: -12.2%; VDR inhibitor: -3.9%

How did CCCCCn1c(SCCc2ccccc2)nc2c1c(=O)[nH]c(=O)n2C do in these assays?
Rango-impB inh: 1.8%; GCN5L2 inh: 2.0%; VDR inhibitor: 7.1%; PI5P4Ka inh: -4.0; Rango release inh: 11.9%; PLK1 PBD inh: -8.6%

Assay outcomes from PubChem BioAssay.
